Screening data from PubChem BioAssay.
LASV entry inh = qHTS for Inhibitors of binding or entry into cells for Lassa Virus; 1.2% of 300,000 active; AID 540256, 2011; Potency, µM (titrated, usually from 37.9 µM), for inactives: top-dose activity change, negative = inhibition, hits mostly inhibitors; Lassa virus pseudotype entry inhibition, cell reporter; calls by dose curve; tested in HEK293 cells; note: potency is the fitted concentration of half-maximal effect; nearly all actives have a fitted effect of over 50% in size
VACV mCherry inh = qHTS for Stage-Specific Inhibitors of Vaccinia Orthopoxvirus: mCherry Reporter Primary qHTS. Vaccinia virus mCherry reporter infection, fluorescence. Potency, µM (highest dose often 36.5 µM), inactives show top-dose activity change, negative = inhibition, actives largely listed as inhibitors. AID 720579, 2013. 0.63% of 310,000 active; calls by dose curve; tested in A549 cells; note: potency is the fitted concentration of half-maximal effect; nearly all actives have a fitted effect of over 35% in size
VACV Venus inh = qHTS for Stage-Specific Inhibitors of Vaccinia Orthopoxvirus: Venus Reporter Primary qHTS | Potency, µM (doses to about 36.5 µM), without a hit: at the top dose activity change, negative = inhibition, most hits filed as inhibitors | Vaccinia virus Venus reporter expression, fluorescence | 0.46% of 330,000 active; calls by dose curve; tested in A549 cells; note: potency is the fitted concentration of half-maximal effect; nearly all actives have a fitted effect of over 30% in size
HCMV inh = qHTS Assay for inhibitors of the human cytomegalovirus (HCMV) | HFF cells, HCMV-luciferase reporter, 72 h; active compounds read low | activity change, negative = inhibition, % at 57.5 µM | 4.5% of 410,000 active | AID 1259415, 2018; in the data active = activity change below about -60%; inconclusive = no clear call, values can overlap the other calls; inactive = above about -39%
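Inhibition of viral replication was scored as loss of reporter luminescence in HFFs infected with HCMV-luciferase (MOI 1 PFU/cell) for 72 h; compounds tested at 2 doses, normalized to buffer and Salinomycin controls.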
MARV entry inh = qHTS for inhibitors of binding or entry into cells for Marburg Virus | Marburg virus pseudotyped entry inhibition, cell reporter | Potency, µM (series often up to 37.8 µM), without a hit: top-dose activity change, negative = inhibition, usual class: inhibitors | 1.8% of 300,000 active | AID 540276, 2011; calls by dose curve; tested in HEK293 cells; note: potency is the fitted concentration of half-maximal effect
FMDV inh = High Throughput Screening for Foot and Mouth Disease Virus Antivirals; 1.2% of 410,000 active; Potency, µM (highest dose often 57.9 µM), for inactives: at the highest dose activity change, negative = inhibition, most hits filed as inhibitors; FMDV antiviral cell-based qHTS; AID 1159524, 2015; calls by dose curve; tested in HEK293T cells; note: read-out not given here; potency is the fitted concentration of half-maximal effect; nearly all actives have a fitted effect of over 45% in size
An asterisk follows results filed as active; i = inactive; u = inconclusive; x = no result shown; [ ] = dose if it differs, or a comment. This is a sample that favours compounds with a hit; in the whole collection about 6.5% have one here. % is set by controls: 0 for no effect and ±100 for the full control effect.

SMILES	LASV entry inh	VACV mCherry inh	VACV Venus inh	HCMV inh	MARV entry inh	FMDV inh
CCOc1ccc(Cl)cc1S(=O)(=O)N1CCC(C(=O)NCc2ccccn2)CC1	x	-2%	-3%	26	6%[46.1 µM]	6%
N#Cc1cc2cc3c(cc2nc1SCC(=O)N1CCCC1)OCCO3	u	-5%	11%	x	u	17%
COc1cc(SC)ccc1C(=O)Nc1ncc(Cl)cc1Cl	u	-11%	-1%	0	-2%[46.1 µM]	37%
N#C/C(=C\c1ccccc1)c1ccccn1	x	x	x	2	x	53%
CC1=CC2C(C)(C)CC(=O)C[C@]2(C)CC1COc1ccc2c(c1)CC(=O)C=C2 (some centres not stated)	x	x	x	x	x	0%
C(=N\Nc1nc2ccccc2[nH]1)/c1ccccc1	-1%	-27%	-30%	52	-2%	16%
COc1ccc(Cc2nc3ccccc3n2Cc2ccccc2F)cc1	-26%[46.1 µM]	-9%	-4%	-12	u	-28%
CC1CC(C)CN(S(=O)(=O)c2ccccc2[N+](=O)[O-])C1 (configuration not stated)	2%	i	-14%	-72*	-13%	-10%
O=C(C1CC1)N1CCC(Oc2cccc(C(=O)N3CCCCC3CCO)c2)CC1 (configuration not stated)	x	x	x	-3	x	13%
NCCCNc1nc(N)c([N+](=O)[O-])c(NC2CCCCC2)n1	x	u	3.2µM*	-97*	x	u
COC1=CC(=O)C(OC)=C(OC)C1=O	16µM*	u	-29%	u	u	u
CCOc1ccc(C(=O)N/N=C/c2ccccc2[N+](=O)[O-])cc1	u	-14%	-18%	10	12µM*	u
COc1ccccc1N1CCN(CCCNC(=O)c2cnn(-c3cccc(Cl)c3)c2C2CCN(C(=O)OC(C)(C)C)CC2)CC1	u	u	-26%	-37	x	-23%
COc1ccc(CNC(=O)c2c(C)oc3c2C(=O)c2ccccc2C3=O)cc1	-14%	7.1µM*	8.9µM*	u	6%	u
CCC(Sc1nnc2c(n1)[nH]c1ccccc12)C(=O)Nc1nnc(C(C)C)s1 (configuration not stated)	-4%[46.1 µM]	-23%	-18%	-4	14%[46.1 µM]	14%
COc1cccc(CNC(=O)[C@@H]2[C@@H](CO)[C@@H]3Cn4c(ccc(-c5cncnc5)c4=O)[C@H]2N3C(C)=O)c1	x	x	x	-101*	x	x
CC1CCC(C(C)C)C(OCC(O)CNC(C)c2ccccc2)C1 (configuration not stated)	u	10µM*	10µM*	-98*	u	u
CCC(C)c1ccccc1NC(=O)COc1ccc(-c2nnco2)cc1 (configuration not stated)	4%	-6%	-17%	-17	u	-4%
O=C(Nc1ccc2c(c1)N(C1CCCC1)C(=O)c1ccccc1S2)c1ccc(F)cc1	u	0%	-9%	u	x	-27%
O=C(CCCO)NNc1c2ccccc2nc2ccccc12	-5%	-22%[7.34 µM]	-4%[7.34 µM]	-21	8%[46.1 µM]	-3%
CCOC(=O)c1ccc(NC(=O)Cn2nc(C)c3ccccc3c2=O)cc1	x	x	x	21	x	-6%
CCc1ccccc1NC(=O)C(CC)Sc1nc2cc3c(cc2c(=O)n1Cc1ccco1)OCO3 (configuration not stated)	u	x	x	-94*	u	24%
